Reference: PMC4336329 (PLoS ONE, 2015)
About 14,000 (4.5%) of roughly 310,000 compounds showed an effect of 50% or more. Effects have a minus sign here. Many of the other results were omitted from the sample, so strong results are more common in it than they were.

Target: human ether-à-go-go-related gene (hERG) potassium channel (human, UniProt Q12809)
Assay: primary screen, population patch clamp on CHO cells stably expressing hERG; higher = less effect of the substance
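Note: peak tail current of the secondary pulse compared with the same well before compound.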

human ether-à-go-go-related gene (hERG) potassium channel, sequence (Q12809 whole entry, looked up): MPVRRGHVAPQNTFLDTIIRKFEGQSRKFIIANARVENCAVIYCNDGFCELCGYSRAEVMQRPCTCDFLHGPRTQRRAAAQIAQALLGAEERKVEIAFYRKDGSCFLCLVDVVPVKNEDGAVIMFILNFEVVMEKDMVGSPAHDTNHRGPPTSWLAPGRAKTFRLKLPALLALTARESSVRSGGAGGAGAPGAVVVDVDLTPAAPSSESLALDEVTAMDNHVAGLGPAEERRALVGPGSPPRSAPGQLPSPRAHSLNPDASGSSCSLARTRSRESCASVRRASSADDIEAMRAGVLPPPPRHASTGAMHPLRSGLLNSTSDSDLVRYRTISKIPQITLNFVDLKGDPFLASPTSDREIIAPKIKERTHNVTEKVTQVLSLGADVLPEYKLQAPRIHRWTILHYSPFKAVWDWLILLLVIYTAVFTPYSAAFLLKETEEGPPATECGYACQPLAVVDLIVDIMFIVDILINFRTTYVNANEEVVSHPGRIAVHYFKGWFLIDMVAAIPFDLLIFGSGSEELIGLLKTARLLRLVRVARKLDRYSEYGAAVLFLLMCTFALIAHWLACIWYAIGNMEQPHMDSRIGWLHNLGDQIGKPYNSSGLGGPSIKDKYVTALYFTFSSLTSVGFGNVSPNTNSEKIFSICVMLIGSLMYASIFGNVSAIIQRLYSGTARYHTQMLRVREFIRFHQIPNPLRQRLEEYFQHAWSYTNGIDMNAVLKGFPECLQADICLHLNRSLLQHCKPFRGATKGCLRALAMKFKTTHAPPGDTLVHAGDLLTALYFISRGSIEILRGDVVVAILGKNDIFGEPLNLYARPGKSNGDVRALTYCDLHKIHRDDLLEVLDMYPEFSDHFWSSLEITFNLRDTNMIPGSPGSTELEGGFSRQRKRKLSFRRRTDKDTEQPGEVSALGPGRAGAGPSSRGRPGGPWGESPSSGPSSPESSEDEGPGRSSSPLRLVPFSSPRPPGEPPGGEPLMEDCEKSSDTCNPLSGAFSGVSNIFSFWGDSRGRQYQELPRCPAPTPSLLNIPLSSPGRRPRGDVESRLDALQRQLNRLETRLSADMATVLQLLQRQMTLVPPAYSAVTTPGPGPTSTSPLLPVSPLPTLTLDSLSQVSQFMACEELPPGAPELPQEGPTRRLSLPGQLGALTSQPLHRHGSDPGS

Row | SMILES | hERG current change (%, negative = inhibition) at 10uM [%]
1 | COc1ccc(CCN2CCCC(CN(C)C(=O)c3ccoc3C)C2)cc1 (stereo not shown) | 13.4
2 | COC(=O)[C@@]1(Cc2ccc(F)cc2)[C@H]2c3cc(C(=O)N(C)C)n(Cc4ccccn4)c3C[C@H]2CN1C(=O)c1ccccc1 | -53.4
3 | CCC(C)(C(=O)Nc1ccccc1C)N(C(=O)CNC(C)=O)c1ccc(C)cc1 (stereo not shown) | 14.8
4 | O=C(Nc1cccc(Cl)c1)NC1CC2CCC1C2 (stereo not shown) | 9.69
5 | Cc1ccc(-n2c(C)c([N+](=O)[O-])c3ccc(O)c(CN(C)C)c32)cc1 | -23.6
6 | CCOc1cccc(=O)c2c(C)n(C)c(C)c12 | -4.1
7 | CC(C)CC(C(=O)OCC(=O)c1c(N)n(C)c(=O)n(C)c1=O)N1C(=O)c2ccccc2C1=O (stereo not shown) | -27
8 | COC(=O)c1sccc1NC(=O)c1ccccc1F | 15.3
9 | N#CC1=C2SCN(Cc3ccccc3)CN2C(=O)CC1c1cccs1 (stereo not shown) | 6.44
10 | O=C(Nc1ccc(Cl)cn1)c1ccc(-c2ccc(Cl)c(Cl)c2)o1 | 10.1
11 | COc1ccc2occ(C(=O)c3ccc(N=C(C)N(C)C)cc3)c2c1 | -58.8
12 | CCc1ccc(S(=O)(=O)Nc2c(C)n(C)n(-c3ccccc3)c2=O)cc1 | -2.47
13 | CC1CC(OC(=O)c2ccccc2)(c2ccccc2)C(C)CN1C (stereo not shown) | -8.66
14 | O=C(NCCO)c1cc2cc(Cl)cc(Cl)c2oc1=O | -3.65
15 | CC(=O)c1ccc(N2CCN(C(=O)CCS(=O)(=O)c3ccc4c(c3)CCN4C(C)=O)CC2)cc1 | 3.77
16 | COc1cccc(NC(=O)NCC2CCN(Cc3ccc(F)cc3)CC2)c1 | -47.4
17 | CC(=O)c1ccc(S(=O)(=O)NC2CC(=O)N(c3ccc4c(c3)OCCO4)C2)cc1 (stereo not shown) | 5.79
18 | c1ccc(CNc2ncnc3sc4c(c23)CCC4)nc1 | -19.8
19 | c1ccc(Cc2noc(CN3CCN(Cc4ccc5c(c4)OCO5)CC3)n2)cc1 | -28.1
20 | O=C(c1ccccc1)c1ccccc1N/C=C/c1nnnn1-c1ccccc1 | 1.11
21 | CCN(CC)CCN1C(=O)C2C3c4ccccc4C(c4ccccc43)C2C1=O (stereo not shown) | -2.51
22 | NC(=O)NN=C1C2CCCC1C(c1ccccc1)NC2c1ccccc1 (stereo not shown) | -7.17
23 | CCOc1c(Cl)cc(C(=O)NCCN2CCCCC2)cc1Cl | -58.6

Row | SMILES | hERG current change (%, negative = inhibition) at 10uM [%]
24 | CC(C)c1nc2oc3c(NCc4cccnc4)ncnc3c2c2c1CCC2 | -50.2
25 | CC(=O)NCCc1nc2ccccc2n1Cc1ccccc1 | 1.05
26 | O=C(NC1CCCC1)C(c1ccncc1)N(C(=O)c1csnn1)c1cccc(F)c1 (stereo not shown) | 17.2
27 | COc1ccc(OC)c(N(CC(=O)NCCSC2CCCCC2)S(=O)(=O)c2ccccc2)c1 | 16
28 | O=S(=O)(c1ccccc1)N1CCN(c2ccnc3cc(Cl)ccc23)CC1 | -84
29 | CCOC(=O)c1c(-c2ccccc2)c2cc(OC)ccc2n1CCCN(C)C.Cl | -72.4
30 | O=C(O)C1C(=O)NCC1c1ccccc1 (stereo not shown) | 10.6
31 | COc1ccc(N(C(=O)c2ccncc2)S(=O)(=O)c2ccc(Cl)cc2)cc1 | -26.4
32 | CN(C)c1ccc(/C=N/N(CCO)C2=NS(=O)(=O)c3ccccc32)cc1 | 21.8
33 | CN(CC(=O)Nc1ccccc1Cl)C(=O)COC(=O)c1ccc(S(=O)(=O)C(F)F)cc1 | -69.9
34 | COc1ccc(C(=O)Nc2ccccc2C(=O)NC(C)C)cc1OC | -6.82
35 | CC1=C(C(N)=O)C(c2ccccc2[N+](=O)[O-])n2ncnc2N1 (stereo not shown) | 7.69
36 | COc1cc(CN2CCN(C(=O)c3cccc4ccccc34)CC2)cc(OC)c1OC.O=C(O)C(=O)O | 4.24
37 | CC(=O)c1ccc(NS(=O)(=O)c2ccc3c(c2)N(C)CCO3)cc1 | 11.6
38 | COc1ccc(CN2CCC(CO)(Cc3ccccc3)CC2)cc1Cn1cccn1 | -76.5
39 | OC(CCN1CCOCC1)c1ccccc1 (stereo not shown) | 4.54
40 | O=C(NCc1ccccn1)C1CCC(=O)N(Cc2ccc(Cl)cc2)C1 (stereo not shown) | 18.7
41 | Cn1cc(CN2CCN(CCO)CC2)c(-c2ccc(Oc3ccccc3)cc2)n1 | -32.3
42 | CC(=O)Nc1ccc(S(=O)(=O)N2CCN(c3nc(C)cc(C)n3)CC2)cc1 | 5.68
43 | O=C(CSc1nncs1)N1CCN(C(=O)c2ccco2)CC1 | 5.31
44 | COc1ccc(C2C3=C(CCCC3=O)N(CC(=O)O)C3=C2C(=O)CCC3)cc1Cl | 23.8
45 | CCN(C(=O)[C@@H]1CCCN1C(=O)c1cccs1)c1nc2cc(Cl)ccc2s1 | -36
46 | O=C(CCCn1nnc2ccccc2c1=O)N[C@@H](Cc1ccccc1)C(=O)O | 13

Row | SMILES | hERG current change (%, negative = inhibition) at 10uM [%]
47 | COC(=O)c1ccc2c(c1)C(C)(C)C(/C=C/c1ccc(O)cc1)=[N+]2C.[I-] | -70.9
48 | CN1CCNC(=O)C1CC(=O)NCCc1ccccc1F (stereo not shown) | 13.4
49 | CNC(=O)COc1coc(CN2CCN(Cc3ccccc3)CC2)cc1=O | 1.83
50 | COc1ccc(-c2ccc(OC)cc2)cc1 | 7.51
51 | CCCc1cc(=O)oc2cc(C)cc(OC(C)C(=O)NCCCn3ccnc3)c12 (stereo not shown) | -65.3
52 | COCC(C)NCc1ccc(C)cc1C (stereo not shown) | -14.3
53 | CSc1cccc(NC(=S)N(CCCN2CCCC(C)C2)Cc2cccs2)c1 (stereo not shown) | -75.6
54 | COc1ccccc1N1CCN(C(=O)C2CCCN(S(=O)(=O)c3ccc(C)cc3)C2)CC1 (stereo not shown) | -38.3
55 | COC(=O)Cc1coc2cc(OC)ccc12 | 11.9
56 | COc1ccc(CCN(C)C(=O)c2cc(=O)c3ccccc3o2)cc1OC | 7.6
57 | O=S(=O)(c1cccs1)N1CCN(c2ccccc2Cl)CC1 | 9.51
58 | CN1CCN(C(=O)c2cnn(-c3ccccc3)c2NC(=O)c2ccc(Br)cc2)CC1 | -81.4
59 | Cc1cccc(CCNC(=O)C2CCCN(c3cnccn3)C2)c1 (stereo not shown) | -11.5
60 | COc1cc(C(=O)NCCN2CCCC2)cc(OC)c1OC.Cl | 9.26
61 | O=C(CNS(=O)(=O)c1ccc(F)cc1)N1CCN(c2ccc(F)cc2)CC1 | -51.7
62 | CCOC(=O)c1ccc(N2CN(CCc3ccccc3)CNC2=S)cc1 | 6.21
63 | Cl.O=C(CN1CCC(n2nnc3cc(F)ccc32)CC1)NCc1ccco1 | -35.6
64 | CCCCn1c(N)c(N(CCOC)C(=O)c2ccco2)c(=O)[nH]c1=O | 0.12
65 | O=C(COC(=O)c1ccc(Cl)c(S(=O)(=O)N2CCOCC2)c1)NCc1ccco1 | -17
66 | COCC(=O)N(C)c1nnc(-c2ccc([N+](=O)[O-])cc2)s1 | 6.65
67 | CSc1cccc(NC(=S)N2CCC(N(C)C3CCCCCC3)CC2)c1 | -62.9
68 | CC(C)c1ccc(/C=C2\SC(=O)N(CC(=O)NC3C=CS(=O)(=O)C3)C2=O)cc1 (stereo not shown) | 5.89
69 | CC(C)(C)N1CC(OC(N)=O)C1 | 21

Row | SMILES | hERG current change (%, negative = inhibition) at 10uM [%]
70 | CCNC(=O)N(CCOC)CC1CCCN(C2Cc3ccccc3C2)C1 (stereo not shown) | -22.9
71 | COc1cccc(CNc2nc(C(F)(F)F)nc3ccccc23)c1 | 0.0262
72 | Brc1ccc(-c2c[n+]3c(n2-c2ccccc2)SCC3)cc1.[Br-] | -49.4
73 | CCCOc1ccc(N2C(=O)CC(NCC#N)C2=O)cc1 (stereo not shown) | 2.57
74 | O=C(CN1CCC(n2nnc3cc(F)ccc32)CC1)NC1CCCCC1 | -32.8
75 | NC(=O)c1ccc(-n2nnnc2SCC(=O)Nc2ccccc2)cc1 | 14.3
76 | O=C(NC1CCN(Cc2ccccc2)CC1)c1ccccc1F | -23.7
77 | CN1C(=O)C(C)(C)c2cc(S(=O)(=O)N3CCCC(C(=O)NCc4ccccc4Cl)C3)ccc21 (stereo not shown) | 2.18
78 | Cc1cc(/C=C(\C#N)C(=O)NCc2ccco2)c(C)n1-c1cccnc1 | -23.2
79 | Cn1c(SCC(=O)NC2CC2)nnc1-c1cccc(NC(=O)c2ccccc2F)c1 | -3.11
80 | C#CCOc1ccc(/C=C2\SC(=S)N(Cc3cccnc3)C2=O)cc1 | 15.9
81 | O=C(c1ccc(C(F)(F)F)cc1)N1CCN(c2ccc(N3CCOCC3)nn2)CC1 | -67.9
82 | CCCCCCCC1CC(/C(C)=N/NC(N)=O)OC1=O (stereo not shown) | -45.3
83 | O=C1CC(c2ccccc2)CC(O)=C1C=NCCCN1CCOCC1 (stereo not shown) | -9.92
84 | C/C=C\C=C/C(=O)Nc1cccc(C2=NOC3(C2)C[C@@H](C(N)=O)N(C(=O)COc2ccc(Cl)cc2)C3)c1 (stereo partly shown) | -7.47
85 | COc1ccc(CN2CCCC(N3CCN(c4cccc(Cl)c4)CC3)C2)cc1OC (stereo not shown) | -54.1
86 | CCC[C@@H]1CCCO[C@@](C(=O)NCc2ccccn2)(C(F)(F)F)C1 | -1.97
87 | COC(=O)c1c(NC(=O)C(C)C)sc2c1C(C(=O)OC)CC2 (stereo not shown) | 11.8
88 | CCN(CC)CCN1C(=O)c2ccccc2NC1c1cc(OC)c(OC)c(OC)c1 (stereo not shown) | -40.7
89 | Cc1onc(-c2ccccc2Cl)c1C(=O)Nc1cccc(-c2nc3ncccn3c2C)c1 | -63
90 | Cn1c(N)c(C(=O)COC(=O)CSc2ccccc2)c(=O)n(C)c1=O | -33.6
91 | COC(=O)C1=C(C)Nc2ncnn2C1c1cccnc1 (stereo not shown) | 2.93
